# Hits are enriched below; roughly 1.1% of the tested compounds scored in any of these assays.
# Menin MLL FP FL: inhibitors of human menin-MLL interaction, wild-type MLL peptide; Fluorescence polarization, fluorescein-MLL peptide displacement from menin; FP activity change, % at 61.4 µM; 290,000 tested, under 10 active; AID 1766; active = well fitted curve in the direction sought with a large enough effect in the polarisation, not every such curve was filed as active; inconclusive = small, poorly fitted or top-dose-only effect, or effect the other way, or a change in a side signal; inactive = no such curve, though single readings can be large or run the other way; the % refers to the polarisation; also: % of control where 0% means no effect
# KCNH2 WT inh: blocks the wildtype human KCNH2 potassium channel; Q12809; U2OS, BacMam KCNH2, thallium flux FluxOr; stronger effect = lower value; activity change, % at 1.84 µM; hit rate 0.37% among 340,000; AID 720551;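 active = maximum activity change below -70%; inconclusive = maximum activity change between -70% and -50%; inactive = maximum activity change above -50%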; also: % is scaled to controls: 0 for no effect and ±100 for the full control effect
#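 U2OS cells were transduced with wild-type KCNH2 virus (2.03 x 10^8 / mL) for 4 h at room temperature, then cultured overnight at 37 C. Thallium flux was read with FluxOr dye. Rate constants were normalized to DMSO controls.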
# KCNH2 3.1 inh: KCNH2 3.1 (human) potassium channel inhibition | U2OS KCNH2 3.1, thallium flux FluxOr; stronger effect = lower value | activity change, % (tested at about 1.8 µM) | hit rate 0.95% among 340,000;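 active = maximum activity change below -70%; inconclusive = maximum activity change from -70% to -50%; inactive = maximum activity change above -50%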;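 also: thallium influx rate constant from kinetic fluorescence after stimulation buffer; % is scaled to controls: 0 for no effect and ±100 for the full control effect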
#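 U2OS cells transduced with KCNH2 3.1 mutant virus (1.77 x 10^8 /mL, 4 h), plated overnight at 37 C, loaded 45 min with FluxOr dye plus Red40 quencher. Thallium flux rate constant from kinetic reads after stimulation buffer, normalised to controls.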
# Menin MLL FP TR: menin-MLL binding inhibition, Texas Red mutant peptide. O00255. Menin + Texas Red MLL mutant peptide, fluorescence polarization. Potency, µM (doses to about 61.6 µM), for inactives: at the top dose FP activity change, negative = inhibition, usual class: inhibitors. hit rate 0.23% among 270,000. AID 1768; active = well fitted inhibition curve with a large enough effect in the polarisation, with a control signal flat, not every such curve was filed as active; inconclusive = small, poorly fitted or top-dose-only effect, or effect the other way, or a change in a side signal; inactive = no such curve, though single readings can be large or run the other way; the % refers to the polarisation; also: potency is read from the fitted curve at half-maximal effect; % of control where 0% means no effect
# CXXC DNA block: blocks binding of human MLL CXXC domain to DNA | AID 2662 | MLL-CXXC / FITC-HOXA9 DNA fluorescence polarization | Potency, µM (titrated, usually from 115 µM), inactives show at the highest dose activity change, negative = inhibition, hits mostly inhibitors | hit rate 0.037% among 290,000; active = well fitted inhibition curve with a large enough effect in the polarisation, with a control signal flat, not every such curve was filed as active; inconclusive = small, poorly fitted or top-dose-only effect, or effect the other way, or a change in a side signal; inactive = no such curve, though single readings can be large or run the other way; the % refers to the polarisation; also: potency is read from the fitted curve at half-maximal effect
#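 Fluorescence polarization: 7 uM MLL-CXXC (stock) preincubated 5 min with compounds, then 50 nM fluorescein-HOX-A9 DNA (stock) added; 30 min ambient. Buffer 50 mM Tris-HCl pH 7.5, 50 mM NaCl, 1 mM DTT, 0.05% BSA.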
# An asterisk follows results filed as active; u = inconclusive; x = not tested or not shown; [ ] = remark or other dose.
SMILES,Menin MLL FP FL,KCNH2 WT inh,KCNH2 3.1 inh,Menin MLL FP TR,CXXC DNA block
Cc1ccc(N(CC(=O)NC2CCCCC2)C(=O)Cn2nnc(-c3ccc(C)o3)n2)cc1,1,5,-5,-17%,-5%
CC(C)=CCC/C(C)=C/CO/N=C1/C[C@@H](O)[C@@H](O)[C@@H]2[C@@H]3C(=O)N(Cc4ccccc4)C(=O)[C@H]3CC[C@@H]12,6[11.7 µM],x,x,14%[11.7 µM],x
COc1ccc(OC)c(CN2CCN(CC(=O)Nc3ccccc3C(=O)NC3CC3)CC2)c1,x,-79*,-70*,x,x
COc1ccc(NC(=O)CN(C)S(=O)(=O)c2ccc3c(c2)CC(C)N3C(C)=O)cc1OC (stereo not drawn),x,-9,14,x,1%
CCOC(=O)C1(CC2CC2)CCN(Cc2ccc(OC)cc2F)CC1,4,17,-108*,30%,-12%
OCCOc1cccc(CN2CCC(CO)(CCOc3ccccc3)CC2)c1,3,x,-15,-4%,2%
Cc1ccc(NC(=O)CCN2CCC(Cc3ccccc3)CC2)cc1,-4,11,-124*,-14%,12%
Cc1cc(C)cc(NC(=O)c2cc(S(=O)(=O)N3CCCC3)cn2C)c1,-2,11,-107*,15%,x
Cc1nn(-c2ccccc2)c(N2CCCC2)c1/C=C1\N=C(c2ccc(OC(C)C)cc2)OC1=O,u,-4,-75*,-18%,-15%
O=C(NCCCn1ccnc1)Nc1ccc2c(c1)OCO2,0,-112*,4,-24%,0%
C[C@H](NC(=O)c1nc[nH]c1C(=O)N[C@@H](Cc1ccccc1)C(=O)OC(C)(C)C)C(=O)OC(C)(C)C,1,0,-23,x,4%
CN(c1ccccc1)S(=O)(=O)c1ccc(NC(=O)c2ccc(-c3ccccc3)cc2)cc1,1,-11,2,28µM*,31%
CCCN1CCC(=O)N([C@H](CSc2ccccc2)c2ccccc2)CC1,1,-45,-94*,-27%,1%
CC(=O)N1CCC[C@@]2(CCN(C(c3ccccc3)c3ccccc3)C2)C1,-2,x,x,-16%,x
Cn1nc(C(=O)NNC(=O)Cc2ccc(S(=O)(=O)N3CCOCC3)s2)c2ccccc2c1=O,x,-7,6,x,x
COc1ccc(S(=O)(=O)N2CCC(C(=O)N[C@H](C(=O)NCc3ccncc3)C(C)C)CC2)cc1,x,8,1,x,-2%
CCOC(=O)C1CCN(CCC(=O)Nc2ccc(C)c(C)c2)CC1,-10,56,5,-12%,7%
CCN(CC)c1ccc(/C=N/n2c(C)nc3ccccc3c2=O)cc1,6,-20,13,4%,0%
COc1ccccc1CNC(=O)CCC(=O)Nc1nnc(C)s1,3,-298*,-4,-2%,-1%
CCc1ccc2nc(SCC(=O)Nc3nnc(C)s3)c(C)cc2c1,3,-6,-91*,u,7%
Cn1c(=O)cc(C(=O)N/N=C/c2ccc(F)cc2)[nH]c1=O,3,-1,-19,x,-6%
CCCCN(C)C(=O)c1nc2ccccn2c1CN1CCN(C/C=C/c2ccccc2)CC1,-4,-32,-102*,u,-2%
Cc1cccc(CCNS(=O)(=O)c2ccc(S(=O)(=O)N3CCC(C)CC3)cc2)c1,x,-6,-79*,x,x
COc1cccc(CN(C)C(=O)c2cccc(S(=O)(=O)N3CCN(c4ccc(F)cc4)CC3)c2)c1OC,x,0,-159*,x,x
COc1ccc(C(=O)Nc2ccc(NC(=O)c3cccs3)cc2)cc1Cl,4,x,-13,7.1µM*,3%
SMILES,Menin MLL FP FL,KCNH2 WT inh,KCNH2 3.1 inh,Menin MLL FP TR,CXXC DNA block
COc1ccc(N(Cc2cc3ccccc3[nH]c2=O)S(C)(=O)=O)cc1,6,0,-29,-3%,-12%
O=C(NN1C(=O)C2C3C=CC(C3)C2C1=O)c1cccc(Cl)c1 (stereo not drawn),5,-78*,-15,0%,8%
CCC1(c2ccc(F)cc2)NC(=O)N(CC(=O)N(C)C2CCS(=O)(=O)C2)C1=O (stereo not drawn),x,1,1,x,x
Cn1c(SCC(=O)Nc2ccc3c(c2)OCO3)nnc1C(F)(F)F,x,7,-1,x,x
COCCNC(=O)C(c1ccc(Cl)cc1)N(C(=O)Cn1nnc2ccccc21)c1cccnc1 (stereo not drawn),-1,-6,-10,-17%,-3%
N#CCC(=O)N/N=C/c1ccc(Cl)cc1,1,5,-73*,x,-4%
CCCCNc1c(-c2ccc(SC3CCCCC3)cc2)nc2ccccn12,x,u,-81*,x,x
Brc1ccc(CN2CCSCC2)cc1,2,-15,-174*,1%,-7%
CCC(=Nc1ccc(N)cc1)C1=C(O)C(C(=O)OC)C(C)(C)CC1=O (stereo not drawn),u,-20,2,32µM*,3%
O=C(CSc1cccc[n+]1[O-])Nc1c(Br)cc([N+](=O)[O-])cc1Br,-7,-2,-133*,1%,-6%
Cc1ccc(S(=O)(=O)N2CCN(c3ccnc4cc(Cl)ccc34)CC2)cc1,0,-36,-102*,10%,15%
CC(C)CCN1CCN(CC(c2ccccc2)c2ccccc2)CC1CCO (stereo not drawn),-5,-19,-74*,-26%,2%
CCN1C(=O)[C@H]2[C@@H](c3ccc(-c4cccc(Cl)c4)cc3)N3CCCC[C@@]3(C(=O)OC)[C@H]2C1=O,x,-3,6,x,x
COc1ccc(-c2nc3cc(C)ccn3c2NCC2CCCO2)cc1OC (stereo not drawn),x,-14,4,x,x
COc1ccc(-c2onc(C)c2-c2cscn2)c(O)c1,1,-4,-1,-2%,1%
CN1CCN(c2ccc(S(=O)(=O)N3CCCCC3)cc2NC(=O)/C=C/c2ccc(OC(F)F)cc2)CC1,x,54,-15,x,x
O=C(CC1CCCC1)N1CCCC(Nc2ccc(F)cc2)C1 (stereo not drawn),x,-10,-96*,x,-3%
COc1cccc(CN2CCN(C3CCN(c4ccccc4C)CC3)CC2CCO)c1 (stereo not drawn),-8,26,-29,u,-10%
COc1cc(C(=O)OC2CC[C@]3(C)C4CCC5[C@]6(O)CC(O)[C@]7(O)C(CN8CC(C)CCC8[C@]7(C)O)[C@]6(O)C[C@@]53O[C@]24O)cc(OC)c1OC (stereo partly drawn),-1,x,x,3%,x
OC[C@H](S)CS,6,x,x,0%,-4%
Cc1ccc(S(=O)(=O)N2CCCCC2)cc1C(=O)NCc1ccccn1,1,5,2,4%,23%
COc1ccccc1C1c2[nH]c3ccccc3c2C[C@H]2C(=O)N(C3CCN(Cc4ccccc4)CC3)CC(=O)N12 (stereo partly drawn),12,-106*,-37,-15%,11%
Cc1nc(N)[nH]c(=O)c1CCCNS(=O)(=O)c1ccc([N+](=O)[O-])cc1,x,-6,-16,x,x

# Source: PubChem
